For 44 molecules, activation factor and activity change, negative = activation results are on record in PubChem BioAssay AID434970 (Sanford-Burnham Center for Chemical Genomics, 2010).

Screen size: about 11,000 compounds; about 310 (2.8%) were called active. Rule as the data show it: active = activity change below about -85%; inactive = the rest. Only a selection was taken, and actives are over-represented in it overall.

The assay concerns intestinal alkaline phosphatase [Mus musculus]. Briefly: activators of mouse IAP, confirmation, biochemical, luminescence, single concentration (AID 434970). The note with it: purified mouse IAP, CDP-Star luminescence, 30 min, at 10 µM; activation factor: measured here: IAP activation factor, stronger effect = higher value; activity change, negative = activation: stronger effect = lower value.
In the case of `CNC[C@@H]1Oc2ccc(NC(=O)Nc3ccccc3)cc2C(=O)N([C@@H](C)CO)C[C@H]1C`, the activation factor is 1.61 and the activity change, negative = activation is -61.5% (inactive).

Take `COc1cc(NC(=O)NCC2CCN(Cc3ccc(C)cc3)CC2)cc(OC)c1OC`: the activation factor turned out to be 1.88 and the activity change, negative = activation is -88.3% (inactive).

On to `Cc1ccc(OCCn2cnc3c(N)ncnc32)cc1`, for which the activation factor worked out at 0.932 and the activity change, negative = activation was 6.8% (inactive).

Regarding `Cc1ccc(S(=O)(=O)Nc2ccc(O)c(Sc3ncn[nH]3)c2)cc1`, the activation factor came to 0.349 and the activity change, negative = activation was 65.1% (inactive).

In the case of `CC(Sc1ccc(Cl)cc1)C(=O)Nc1ccc(S(=O)(=O)N2CCOCC2)cc1` (stereo not drawn), the activation factor came to 1.07 and the activity change, negative = activation is -7.35% (inactive).

For `CCOc1ccc(N2CC(C(=O)NCCCN3CCOCC3)CC2=O)cc1` (stereo not drawn), the activation factor was determined as 0.917 and the activity change, negative = activation is 8.3% (inactive).

Take `Cc1ccc(-c2cc(C(F)F)n3ncc(C(=O)N4CCN(c5cccc(C)c5C)CC4)c3n2)cc1`: the activation factor was 0.892 and the activity change, negative = activation was 10.8% (inactive).

Turning to `O=C1NC2(CCCCC2)C(=O)N1c1ccccc1`, the activation factor is 1.08 and the activity change, negative = activation was -7.85% (inactive).

For `Cc1ccc(NC(=S)NC2CCCCC2)cc1S(=O)(=O)N(C)C`, the activation factor is 1.3 and the activity change, negative = activation was -29.9% (inactive).

Regarding `O=C(CSc1nnc(-c2ccco2)n1Cc1ccco1)NCc1ccccc1`, the activation factor stood at 1.11 and the activity change, negative = activation was -11.1% (inactive).

For `C[C@@H]1CN([C@H](C)CO)C(=O)Cc2cc(NC(=O)Nc3ccccc3)ccc2O[C@@H]1CN(C)Cc1ccc2c(c1)OCO2`, the activation factor was determined as 1.66 and the activity change, negative = activation was -66.3% (inactive).

Take `O=C(Nc1ccccc1)NC1CC2CCC(C1)N2Cc1nnnn1Cc1ccc2c(c1)OCO2` (stereo not drawn): the activation factor was determined as 2.23 and the activity change, negative = activation is -123% (active).

On to `Cc1ccc(CNC(=S)NC2CCC(C(C)(C)C)CC2)cc1` (stereo not drawn), for which the activation factor is 2 and the activity change, negative = activation is -99.9% (active).

For `S=c1[nH]nc(CSc2nc3ccccc3s2)n1Cc1ccccc1`, the activation factor was determined as 1.1 and the activity change, negative = activation was -10.1% (inactive).

`C=CCn1c(Br)nc2c1c(=O)[nH]c(=O)n2C`: the activation factor is 0.97 and the activity change, negative = activation is 2.95% (inactive).

In the case of `CCS(=O)(=O)Nc1ccc(C(=O)OC)cc1`, the activation factor is 0.912 and the activity change, negative = activation is 8.8% (inactive).

Consider `Cc1ccc(C)c(CN2CCC(CNC(=O)Nc3ccc(Cl)cc3)CC2)c1`, for which the activation factor came out at 2.23 and the activity change, negative = activation is -123% (active).

With `Cc1ccc(C)c(CN2CCC(CNC(=O)Nc3cccc(Cl)c3C)CC2)c1`, the activation factor was 2.47 and the activity change, negative = activation was -147% (active).

Take `Cc1ccc(NC(=O)N2CCC(NC(=O)c3ccccc3C)CC2)cc1`: the activation factor was found to be 0.993 and the activity change, negative = activation is 0.7% (inactive).

For the molecule `CC1CCN(C(=O)c2ccc(NC(=O)C3CCCO3)cc2)CC1` (stereo not drawn), the activation factor worked out at 1.06 and the activity change, negative = activation was -5.95% (inactive).

Take `COc1cccc(NC(=O)NC2CCCc3ccccc32)c1` (stereo not drawn): the activation factor was 2.74 and the activity change, negative = activation is -174% (active).

As for `COc1ccc(NC(=O)Nc2ccc3c(c2)C(=O)N([C@H](C)CO)C[C@H](C)[C@@H](CN(C)C(=O)NC2CCCCC2)O3)cc1`, the activation factor came to 1.64 and the activity change, negative = activation was -64% (inactive).

As to `COc1cc2c(cc1OC)[C@@H](NC(=O)COc1ccccc1)[C@H](OCc1ccccc1)C2`, the activation factor was 1.07 and the activity change, negative = activation was -6.55% (inactive).

Consider `COc1ccc2c(c1OC)C(=O)N(c1ccc(C)c(C)c1)C2=O`, for which the activation factor is 0.976 and the activity change, negative = activation is 2.45% (inactive).

`CCOC(=O)C1=CN(CC)S(=O)(=O)NC1c1ccc(F)c(Cl)c1` (stereo not drawn): the activation factor is 1.1 and the activity change, negative = activation is -9.6% (inactive).

Consider `C[C@H]1CN([C@@H](C)CO)C(=O)c2cc(NC(=O)Nc3cccc4ccccc34)ccc2O[C@@H]1CN(C)Cc1ccc(-c2ccccc2)cc1`, for which the activation factor was found to be 2.14 and the activity change, negative = activation is -114% (active).

Regarding `CC(=O)c1c(C)[nH]c(C(=O)N2CCN(c3cc(Cl)ccc3C)CC2)c1C`, the activation factor came out at 1.14 and the activity change, negative = activation was -13.5% (inactive).

As to `Cc1cccc(C2=NN(c3ccc(Br)cc3)[C@@H](C(=O)N3CCOC3=O)[C@@H]2C)c1`, the activation factor amounted to 0.974 and the activity change, negative = activation was 2.65% (inactive).

For the molecule `Cc1ccc(C(=O)NC(Cc2ccc(C(C)(C)C)cc2)C(=O)O)cc1` (stereo not drawn), the activation factor was 1.03 and the activity change, negative = activation is -3.5% (inactive).

For `O=C(c1ccc[nH]1)N1O[C@@H]2C=C[C@H]1C2`, the activation factor amounted to 0.951 and the activity change, negative = activation is 4.9% (inactive).

`COc1ccc2[nH]c3c(c2c1)CCN1C(=O)C(CC(=O)NCc2cccc(C(F)(F)F)c2)C[C@H](C(=O)N2CCOCC2)[C@@]31C` (stereo partly drawn): the activation factor was determined as 1.08 and the activity change, negative = activation is -8.45% (inactive).

As to `NCCCCCc1nnc(SCC(=O)c2ccc(Cl)cc2)o1`, the activation factor was determined as 1.08 and the activity change, negative = activation is -7.9% (inactive).

In the case of `Cc1cccc(NC(=O)NCC2CCN(c3ccc(S(=O)(=O)N4CCOCC4)cc3)CC2)c1`, the activation factor came out at 2.56 and the activity change, negative = activation is -156% (active).

In the case of `COc1cc(/C=N/NC(N)=O)cc(Br)c1OCc1ccccc1C`, the activation factor worked out at 0.961 and the activity change, negative = activation was 3.9% (inactive).

Consider `O=C(Cn1cnc2c(NCc3ccccc3)ncnc21)NCc1ccc2[nH]ccc2c1`, for which the activation factor turned out to be 1.1 and the activity change, negative = activation was -9.85% (inactive).

For the molecule `COc1ccc(C(=O)NNC(=S)NC(=O)c2cc(-c3ccccc3)nc3ccccc23)cc1`, the activation factor amounted to 0.848 and the activity change, negative = activation was 15.2% (inactive).

With `CCc1ccc(NC(=S)NC2CC3CCCC(C2)N3Cc2cccs2)cc1` (stereo not drawn), the activation factor came to 1.88 and the activity change, negative = activation was -87.8% (inactive).

With `CCNc1nc(NC(C)(C)C)nc(SC(C(C)=O)C(C)=O)n1`, the activation factor worked out at 1.04 and the activity change, negative = activation is -4.2% (inactive).

For `COCCNC(=O)Cn1c(=O)n(Cc2ccco2)c(=O)c2ccccc21`, the activation factor was found to be 1.06 and the activity change, negative = activation is -6.35% (inactive).

`Cc1ccccc1C(=O)/C=C1\NC(=O)CS1`: the activation factor is 1.05 and the activity change, negative = activation was -5.35% (inactive).

Take `Cc1ccc(S(=O)(=O)N(C)C[C@H]2Oc3c(NC(=O)Nc4cccc5ccccc45)cccc3C(=O)N([C@@H](C)CO)C[C@@H]2C)cc1`: the activation factor is 3.14 and the activity change, negative = activation was -214% (active).

As to `COc1ccc(CCNC(=O)c2cc(-c3cc(Cl)cc(Cl)c3)oc2C)cc1`, the activation factor was found to be 2.07 and the activity change, negative = activation is -107% (active).

Turning to `CCCc1[nH]nc2c1C(Cc1ccccc1)C(C#N)=C(N)O2` (stereo not drawn), the activation factor is 0.921 and the activity change, negative = activation was 7.85% (inactive).

On to `O=C(C[C@H]1C[C@H](C(=O)N2CCOCC2)[C@@]2(CCC3CCCC3)c3[nH]c4cc(-c5ccco5)ccc4c3CCN2C1=O)NCCc1ccccn1`, for which the activation factor came to 1.17 and the activity change, negative = activation is -17.2% (inactive).
